Here are results for 6 compounds from PubChem BioAssay (EPA / NIEHS).

Read-out in test [1]: Tissue Factor, F3 (gene 2152)
Briefly: BSK_CASM3C_TissueFactor: BioMAP Diversity Plus: CASM3C Assay for Tissue Factor Biomarker Activity (AID 2283052).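 Note: cell surface tissue factor protein level read by ELISA.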 The following applies: primary human coronary artery smooth muscle cells; actives raise or lower the signal.

Read-out in test [2]: Interferon-gamma inducible Protein 10 (IP10), CXCL10 (gene 3627)
Kind of test: BSK_hDFCGF_IP10: BioMAP Diversity Plus: hDFCGF Assay for Interferon-gamma inducible Protein 10 (IP10) Biomarker Activity (AID 2283053). The following applies: primary human foreskin fibroblasts; actives raise or lower the signal. In a few lines: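 Primary human foreskin fibroblasts exposed to chemicals for 24 h. IP-10 measured by ELISA; changes fitted bidirectionally against DMSO baseline.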

Read-out in test [3]: Urokinase-type plasminogen activator receptor (uPAR), PLAUR (gene 5329)
Kind of test: BSK_CASM3C_uPAR: BioMAP Diversity Plus: CASM3C Assay for Urokinase-type plasminogen activator receptor (uPAR) Biomarker Activity (AID 2283054).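 Note: cell-surface uPAR protein level quantified by ELISA.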 The conditions noted are these: primary human coronary artery smooth muscle cells; actives raise or lower the signal.

Read-out in test [4]: Vascular cell adhesion molecule 1 (VCAM1), VCAM1 (gene 7412)
Briefly: BSK_CASM3C_VCAM1: BioMAP Diversity Plus: CASM3C Assay for Vascular cell adhesion molecule 1 (VCAM1) Biomarker Activity (AID 2283055).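 Note: VCAM-1 protein level quantified by ELISA on the cells.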 The following applies: primary human coronary artery smooth muscle cells; actives raise or lower the signal.

Read-out in test [5]: Collagen III, COL3A1 (gene 1281)
Briefly: BSK_hDFCGF_CollagenIII: BioMAP Diversity Plus: hDFCGF Assay for Collagen III Biomarker Activity (AID 2283056). The following applies: primary human foreskin fibroblasts; actives raise or lower the signal. In a few lines: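 hDFCGF primary human dermal fibroblasts; 24 h chemical exposure; collagen III by ELISA; bidirectional curve fit vs DMSO baseline (gain or loss of signal).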

Read-out in test [6]: Epidermal growth factor receptor (EGFR), EGFR (gene 1956)
Kind of test: BSK_hDFCGF_EGFR: BioMAP Diversity Plus: hDFCGF Assay for Epidermal growth factor receptor (EGFR) Biomarker Activity (AID 2283057). The conditions noted are these: primary human foreskin fibroblasts; actives raise or lower the signal. In outline: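 Primary human foreskin fibroblasts (hDFCGF system), sampled 24 h after dosing; EGFR quantified by ELISA. Bidirectional fit relative to DMSO baseline; SRB total-protein staining in parallel cultures for cytotoxicity.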

Read-out in test [7]: Interleukin-8 (IL8), CXCL8 (gene 3576)
Kind of test: BSK_hDFCGF_IL8: BioMAP Diversity Plus: hDFCGF Assay for Interleukin-8 (IL8) Biomarker Activity (AID 2283058). The conditions noted are these: primary human foreskin fibroblasts; actives raise or lower the signal. In a few lines: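 ELISA read-out of IL-8 from primary human foreskin fibroblast cultures taken 24 h after dosing; values are bidirectional fits relative to DMSO vehicle.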

The nature of test [8]: BSK_hDFCGF_Proliferation: Cell Proliferation Assessment in the BioMAP Diversity Plus: hDFCGF Assay (AID 2283059).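 Note: curves fitted for both rise and fall of signal versus DMSO baseline.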 The following applies: primary human foreskin fibroblasts. In outline: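 Steps: dose primary human dermal fibroblasts (foreskin); […] fix in 10% TCA; stain with 0.1% SRB; read 560 nm; fit gain or loss of signal against DMSO.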
Read-out in test [9]: Macrophage colony-stimulating factor (MCSF), CSF1 (gene 1435)
Briefly: BSK_hDFCGF_MCSF: BioMAP Diversity Plus: hDFCGF Assay for Macrophage colony-stimulating factor (MCSF) Biomarker Activity (AID 2283060). The following applies: primary human foreskin fibroblasts; actives raise or lower the signal. In outline:
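ELISA read-out of M-CSF in human dermal foreskin fibroblast cultures, 24 h after chemical dosing; gain or loss of signal fitted bidirectionally relative to DMSO baseline.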

Test [10] in a line: BSK_hDFCGF_SRB: Viability Assessment in the BioMAP Diversity Plus: hDFCGF Assay (AID 2283061).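 Note: cells exposed to compound for 24 h before the read.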 The following applies: primary human foreskin fibroblasts. In outline: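 Primary human foreskin fibroblasts; 24 h post-dose; fixed 10% TCA, stained 0.1% SRB, A560 read; total protein as overt cytotoxicity measure; curves fit bidirectionally vs DMSO control.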
Read-out in test [11]: TIMP metallopeptidase inhibitor 1 (TIMP1), TIMP1 (gene 7076)
Briefly: BSK_hDFCGF_TIMP1: BioMAP Diversity Plus: hDFCGF Assay for TIMP metallopeptidase inhibitor 1 (TIMP1) Biomarker Activity (AID 2283062). The conditions noted are these: primary human foreskin fibroblasts; actives raise or lower the signal. In a few lines:
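ELISA readout of TIMP-1 from human dermal foreskin fibroblast cultures 24 h post-dosing. Curves were fitted in both directions against DMSO baseline, with SRB total-protein staining in parallel cultures as a cytotoxicity check.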

Read-out in test [12]: Monokine induced gamma interferon (MIG), CXCL9 (gene 4283)
Kind of test: BSK_hDFCGF_MIG: BioMAP Diversity Plus: hDFCGF Assay for Monokine induced gamma interferon (MIG) Biomarker Activity (AID 2283063). The following applies: primary human foreskin fibroblasts; actives raise or lower the signal. In a few lines:
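Fibroblasts (human foreskin, primary) dosed, 24 h, MIG by ELISA; fit bidirectional vs DMSO.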

Read-out in test [13]: Matrix Metallopeptidase 1 (MMP1), MMP1 (gene 4312)
Kind of test: BSK_hDFCGF_MMP1: BioMAP Diversity Plus: hDFCGF Assay for Matrix Metallopeptidase 1 (MMP1) Biomarker Activity (AID 2283064). The following applies: primary human foreskin fibroblasts; actives raise or lower the signal. In outline:
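Primary human foreskin fibroblasts in the hDFCGF system were dosed with test chemical, and MMP1 was measured by ELISA 24 h later. Values come from bidirectional curve fitting against the DMSO baseline.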

Read-out in test [14]: Vascular cell adhesion molecule 1 (VCAM1), VCAM1 (gene 7412)
Kind of test: BSK_hDFCGF_VCAM1: BioMAP Diversity Plus: hDFCGF Assay for Vascular cell adhesion molecule 1 (VCAM1) Biomarker Activity (AID 2283065).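 For AC50: VCAM-1 protein level quantified by ELISA after 24 h chemical exposure.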 The following applies: primary human foreskin fibroblasts; actives raise or lower the signal. In a few lines: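 ELISA read-out of VCAM-1 on human skin fibroblasts, 24 h post-dose; gain or loss of signal fitted bidirectionally against DMSO baseline.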

Read-out in test [15]: Plasminogen activator inhibitor-1 (PAI1), SERPINE1 (gene 5054)
Kind of test: BSK_hDFCGF_PAI1: BioMAP Diversity Plus: hDFCGF Assay for Plasminogen activator inhibitor-1 (PAI1) Biomarker Activity (AID 2283066). The conditions noted are these: primary human foreskin fibroblasts; actives raise or lower the signal. In a few lines: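 Human foreskin fibroblast primary cells, 24 h chemical exposure; PAI-1 measured by ELISA. Bidirectional fitting relative to DMSO; parallel cultures stained with SRB for total protein to flag overt cytotoxicity.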

Read-out in test [16]: Intercellular Adhesion Molecule 1 (ICAM1), ICAM1 (gene 3383)
Kind of test: BSK_KF3CT_ICAM1: BioMAP Diversity Plus: KF3CT Assay for Intercellular Adhesion Molecule 1 (ICAM1) Biomarker Activity (AID 2283067). The following applies: primary human keratinocytes with fibroblasts; actives raise or lower the signal. In outline:
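ELISA readout of ICAM-1; KF3CT human skin co-culture (keratinocytes + foreskin fibroblasts), 24 h post-dose; gain/loss fit vs DMSO baseline.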

Read-out in test [17]: Interferon-gamma inducible Protein 10 (IP10), CXCL10 (gene 3627)
Kind of test: BSK_KF3CT_IP10: BioMAP Diversity Plus: KF3CT Assay for Interferon-gamma inducible Protein 10 (IP10) Biomarker Activity (AID 2283068). The following applies: primary human keratinocytes with fibroblasts; actives raise or lower the signal. In a few lines: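 KF3CT co-culture (keratinocytes + foreskin fibroblasts), 24 h compound, IP-10 by ELISA; bidirectional fit vs DMSO baseline.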

Test [18] in a line: BSK_KF3CT_SRB: Viability Assessment in the BioMAP Diversity Plus: KF3CT Assay (AID 2283069).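 Note: total protein by sulforhodamine B staining as a cytotoxicity measure; read 24 h after compound addition.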 The conditions noted are these: primary human keratinocytes with fibroblasts. In outline:
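Human primary keratinocyte plus foreskin fibroblast co-culture exposed to chemicals for 24 h. Total protein measured by 0.1% sulforhodamine B staining after 10% TCA fixation, read at 560 nm; bidirectional fitting versus DMSO baseline.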

Read-out in test [19]: Interleukin-1 alpha (IL1a), IL1A (gene 3552)
Kind of test: BSK_KF3CT_IL1a: BioMAP Diversity Plus: KF3CT Assay for Interleukin-1 alpha (IL1a) Biomarker Activity (AID 2283070). The following applies: primary human keratinocytes with fibroblasts; actives raise or lower the signal. In outline:
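Human keratinocyte plus foreskin fibroblast primary co-culture, sampled 24 h after chemical dosing. IL-1a measured by ELISA; responses fitted bidirectionally against DMSO baseline (negative control), so gain or loss of signal both count.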

Read-out in test [20]: TIMP metallopeptidase inhibitor 2 (TIMP2), TIMP2 (gene 7077)
Briefly: BSK_KF3CT_TIMP2: BioMAP Diversity Plus: KF3CT Assay for TIMP metallopeptidase inhibitor 2 (TIMP2) Biomarker Activity (AID 2283071). The conditions noted are these: primary human keratinocytes with fibroblasts; actives raise or lower the signal. In a few lines:
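Co-culture of human primary keratinocytes and foreskin fibroblasts, measured 24 h after chemical dosing. TIMP-2 quantified by ELISA and fitted in both directions relative to DMSO. Cytotoxicity checked in parallel cultures by SRB total-protein staining.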

Activity calls are given as the source filed them. Rule for the calls: active = hit-call score of the fitted dose curve at least 0.9, where 1 is the maximum; inactive = score below 0.9.

For `CCCCC(CC)COC(=O)c1ccc(C(=O)OCC(CC)CCCC)c(C(=O)OCC(CC)CCCC)c1` (stereo unspecified), the outcome in [1], in [2], in test [3], in test [4], in test [5] and in [6] was inactive. In addition, the outcome in test [7], in [8], in test [9], in test [10], in test [11] and in test [12] was inactive. Further, the outcome in test [13], in [14], in test [15], in [16], in test [17] and in test [18] was inactive. Besides, the outcome in test [19] and in test [20] was inactive.
As for `CCN(CC)N=O`, the outcome in test [1], in test [2], in [3], in [4], in [5] and in test [6] was inactive. The outcome in [7], in test [8], in [9], in [10], in test [11] and in [12] was inactive. The result in [13], in test [14], in test [15], in test [17], in test [18] and in test [19] was inactive. For the same compound, the outcome in test [20] was inactive.
Consider `CCC[CH2][Sn]([Cl])([CH2]CCC)[CH2]CCC`, for which the AC50 in test [1] is 148 nM (active); in test [2], 259 nM (active); in test [3], 406 nM (active); in [4], 148 nM (active); in test [5] it was 316 nM (active); in test [7], 287 nM (active). Further, the AC50 in test [8] was 148 nM (active); in test [9] it was 148 nM (active); in test [10], 148 nM (active); in test [11], 148 nM (active); in test [12], 369 nM (active); in [13] it was 271 nM (active). Further, the AC50 in [14] was 148 nM (active); in [15] it was 296 nM (active); in test [17], 342 nM (active); in [18] it was 422 nM (active); in test [19], 294 nM (active); in test [20] it was 246 nM (active). Also, in test [6], the result was inactive.
As to `Nc1ccc(Oc2ccc(N)cc2)cc1`, the outcome in test [1], in test [2], in test [3], in test [4], in test [5] and in test [6] was inactive. The result in test [7], in [9], in test [10], in [11], in test [12] and in test [13] was inactive. Also, the result in [14], in test [15], in test [17], in [18], in [19] and in [20] was inactive. Further, the AC50 in test [8] was 4110 nM (active).
As for `CN(C)[C@@H]1C(=O)C(C(N)=O)=C(O)[C@@]2(O)C(=O)C3=C(O)c4c(O)cccc4[C@@](C)(O)[C@H]3C[C@@H]12`, the outcome in test [1], in [2], in [3], in [4], in [5] and in test [6] was inactive. Also, the result in test [7], in test [9], in [10], in test [11], in test [12] and in test [13] was inactive. Besides, the result in test [14], in [15], in test [16], in test [17], in test [18] and in [19] was inactive. The outcome in [20] was inactive. In test [8], the AC50 was 22900 nM (active).
As to `C[C@]12C=CC3=C4CCC(=O)C=C4CC[C@H]3[C@@H]1CC[C@@H]2O`, the result in [1], in [2], in test [3], in test [4], in test [5] and in test [6] was inactive. Besides, the result in test [7], in [8], in [9], in test [10], in test [11] and in test [12] was inactive. The outcome in test [13], in [17], in test [18], in test [19] and in test [20] was inactive. Moreover, the figures for the AC50 in [14] and in [15] were 27700 nM (active) and 164 nM (active), respectively.

The term AC50 denotes the midpoint of the concentration-response curve, whichever way the signal moves.
